Out of some 200,000 compounds screened, about 25 (0.01%) were called active. Not shown: some 23% with an inconclusive outcome. The call rests on the fitted dose curve; in most records, active means well fitted inhibition curve with a large enough effect in the signal ratio, with a control signal flat (not every such curve was filed as active); inconclusive means small, poorly fitted or top-dose-only effect, or effect the other way, or a change in a side signal; inactive means flat fitted curve, though single readings scatter; the % refers to the signal ratio. Many of the other results were omitted from the sample, so actives are more common in it than they were.
Experiment: qHTS Assay for Modulators of Lamin A Splicing
Conditions: HeLa LMNA splicing GFP/RFP minigene ratio, 48 h; series mostly up to 46 µM; ratio change, negative = inhibition: at the top concentration
From the text: NCGC Assay Overview: Hutchinson-Gilford Progeria Syndrome (HGPS) is a pediatric premature aging disease caused by a spontaneous mutation in the lamin A/C (LMNA) gene. The mutation activates a cryptic splice site in the LMNA pre-mRNA which results in production of a pre-lamin A protein that cannot be processed properly. The mutant protein accumulates in the nucleus and negatively affects numerous cellular functions. Correction of the splicing defect in HGPS patient cells using a targeted oligonucleotide (exo11) leads to reversal of the cellular disease phenotypes. To identify small molecule modulators of aberrant LMNA splicing, a homogenous assay was constructed in HeLa cells that used a GFP containing minigene to report on correction of aberrant splicing in lamin A and a RFP (DsRed2) to report on cell viability, uniformity and nonspecific effects on the assay signal. This assay was adapted to laser-scanning microplate cytometry (Acumen, TTP Labtech) where miniaturization of the assay to a 1,536-well plate format was possible. References: Bowen, W. P.; Wylie, P. G. Application of Laser-Scanning Fluorescence Microplate Cytometry in High Content Screening. Assay Drug Dev Technol 2006;4:209-221. Scaffidi P, Misteli T. Reversal of the cellular phenotype in the premature aging disease Hutchinson-Gilford progeria syndrome. Nat.
NCGC Assay Protocol Summary: Reagents/Controls: Stable clones expressing DsRed2 and lamin A-EGFP were generated by Cell and Molecular Technologies in S3 HeLa cells. HeLa cells were prepared for the assay when they were 70-90% confluent. The cells were counted and resuspended in Opti-MEM I (no phenol red; Gibco), 2% FBS, 1% penicillin/ streptomycin (Gibco) at concentration of 120 cells/uL concentration. The suspension was passed through a Falcon basket filter with pore size 40um (Beckton Dickson). Control titrations: column […] 1536-well plate contained a sixteen point titration (1:2 dilutions) in duplicate of ancitabine (Sigma: A8598) beginning at 40 uM final concentration. Column 2 contained a sixteen point titration (1:2 dilutions) of cycloheximide beginning at 1.4 mM final concentration. Column 3 contained ancitabine at 40 uM and column 4 contained was the vehicle control (0.5% DMSO final concentration). Assay Steps: 5 uL of HeLa cells were plated in Aurora LoBase black clear bottom (cyclic-olefin polymer) 1536-well plates at a final density of 600 cells/well. Controls and library compounds were added with a 1536-well pin array using the Kalypsys pin-tool. The plates were then incubated for 48 hrs in a cell-culture incubator (37 °C; 5% CO2, 98% humidity). Following incubation the plates were read on the Acumen Explorer using the 488 nm laser. Data was collected on objects between 10 and 100 um in size. Cell objects were defined by a 15 um width x 10 um depth filter. The ratio of the total object intensity in PMT1 (500-530 nm emission; GFP) over PMT3 (575-640 nm emission; RFP) was calculated for analysis. Keywords: NIH Roadmap, MLSCN, MLI, MLSMR, qHTS, NCGC, lamin A, Progeria, RNA splicing.
On the % scale 0 is the no-effect control and ±100 the full control effect.

Compound	ratio change, negative = inhibition
C/C(CC(=O)N1CCN(C=O)CC1)=N\NC(=O)c1ccc(Br)cc1	8.38% (inactive)
Cc1ccc(SCC(=O)Nc2ccc3oc(-c4ccccc4F)nc3c2)cc1	28.4% (inactive)
COCCCNC(=S)NCCNc1nc2cc(C)c(C)cc2cc1C#N	-12% (inactive)
Cc1cccc(NC(=O)c2cc([N+](=O)[O-])ccc2N2CCN(C)CC2)c1	-17.1% (inactive)
COc1ccc(CNC(=O)COCc2cc(-c3cccs3)on2)cc1OC	6.21% (inactive)
COC(=O)CCC(=O)N1CCCC(CO)(Cc2ccccc2)C1 (configuration not stated)	-12.6% (inactive)
CSc1ccc(/C=N\NC(=O)CC(=O)NC(C)C)cc1	8.49% (inactive)
CN(Cc1ccccn1)Cc1nc(-c2ccc(Cl)cc2)no1	-1.16% (inactive)
O=C(CN1CCSCC1)N/N=C/c1ccc(Cl)cc1	-10.4% [at 9.22 µM] (inactive)
CCCN(CCC)CCCNC(=O)CNC(=O)c1nn(-c2ccc(OC)cc2)c(=O)c2ccccc12	-3.09% (inactive)
CCc1cccc(NC(=O)CN(C)S(=O)(=O)c2ccc3[nH]c4c(c3c2)CCCC4)c1	-8.85% (inactive)
O=C(CC1C(=O)NCCN1Cc1ccc(-c2ccccc2)cc1)NCc1ccncc1 (configuration not stated)	13.2% (inactive)
Cc1c(Cl)cccc1NC(=S)N(Cc1ccccc1)Cc1cccnc1	-24.9% (inactive)
COc1ccccc1NC(=O)C1=C(C)Nc2nc(SCC(=O)c3ccc(C)cc3)nn2C1c1ccccc1C (configuration not stated)	17.2% (inactive)
COc1ccc(-c2cn3cccnc3n2)cc1	9.89% (inactive)
COc1cc(C(=O)Nc2cc(C(F)(F)F)ccc2-n2cncn2)cc(OC)c1OC	-20% (inactive)
Cc1ccc(Cl)cc1N1CCN(C(=O)c2cnc3c(-c4ccc(F)cc4)c(C)nn3c2C)CC1	2.41% (inactive)
CC(C)(C)NC(=O)Cn1cnc2cc([N+](=O)[O-])ccc2c1=O	-2.83% (inactive)
Cc1nc(N2CCC(C)CC2)c2c(C)c(C(=O)Nc3cc(F)ccc3C)sc2n1	11.2% [at 9.22 µM] (inactive)
Cc1csc(NC(=O)Nc2ccccc2[N+](=O)[O-])n1	2.56% (inactive)
O=C(CN(c1cccc(Cl)c1)S(=O)(=O)c1ccccc1)NN=C1CCCC1	14.5% (inactive)
COc1ccc(C(C)=O)cc1CSc1nc2nc(C)cc(C)n2n1	11.6% (inactive)
COc1cc(NC(=O)c2cccnc2SC)cc(OC)c1	-6.83% (inactive)
O=C(COc1ccc(-c2ccccc2)cc1)NN=C1CCCC1	-19.6% (inactive)

Compound	ratio change, negative = inhibition
O=C1COc2ccc(C(=O)COC(=O)C3CC(O)CN3S(=O)(=O)c3ccc(Cl)cc3)cc2N1 (configuration not stated)	-23.2% (inactive)
COc1ccc(CNS(=O)(=O)c2cc3c4c(c2)CCN4C(=O)CC3)cc1	-8.87% (inactive)
O=C(Nc1ccccc1C(=O)O)c1cc(S(=O)(=O)N2CCCCC2)cs1	5.58% (inactive)
COc1ccc(NC(=O)c2sc3nc(-c4cc5cccc(OC)c5oc4=O)[nH]c(=O)c3c2C)cc1	13% (inactive)
COc1cc(CN(C(=O)c2ccccc2Br)c2ccccn2)cc(OC)c1OC	4.95% (inactive)
CC1(C)CN(c2ccc(-c3ccnc4ncnn34)cc2)C1=O	-28.7% (inactive)
CC(=O)c1cccc(-n2nnnc2SCC(=O)NNC(=O)C2CCCCC2)c1	7.45% [at 9.22 µM] (inactive)
Cn1c(N)c(C(=O)COC(=O)c2ccccc2NCc2ccco2)c(=O)n(C)c1=O	9.32% (inactive)
O=C(Nc1ccc(C(=O)OCc2cc(=O)n3nc(C4CC4)sc3n2)cc1)c1ccc(F)cc1	4.29% (inactive)
Cc1ccccc1OCCSc1nc2ccc(NC(=O)c3ccco3)cc2s1	-7.54% (inactive)
COc1ccc(NC(=O)N2CCCn3nc(C)cc32)cc1OC	6.06% (inactive)
CC(=O)NC(Cc1ccc(F)c(F)c1)C(=O)NC1CCN(c2nnnn2-c2ccccc2)CC1 (configuration not stated)	7.55% (inactive)
COc1ccc(C(=O)Nc2cccc(S(C)(=O)=O)c2)cc1	-6.99% (inactive)
CCOCCc1nn2c(=O)cc(COC(=O)CNC(=O)c3ccc(C(C)(C)C)cc3)nc2s1	7.84% (inactive)
CC1(C)CC(CNCCC(c2ccc(F)cc2)c2ccco2)CCO1 (configuration not stated)	-16.6% (inactive)
CCCCCN(C(=O)NC(=O)Nc1cccc(C)c1C)S(C)(=O)=O	-26.2% (inactive)
Cc1cccc(Oc2c([N+](=O)[O-])c(=O)n(C)c3ccccc23)c1	4.53% (inactive)
COc1ccc(N(CC(=O)NC2CCCC2)C(=O)CS(=O)CC(=O)Nc2ccc3c(c2)OCO3)cc1 (configuration not stated)	16.3% (inactive)
COc1cc(NS(=O)(=O)c2ccc3c(c2)OCC(C(=O)N2CCCC2)O3)cc(OC)c1 (configuration not stated)	-0.229% (inactive)
Cc1ccccc1NC(=O)NC1(C(=O)N2CCCC2)CCCCC1	5.21% (inactive)
CC1(C)CC(=O)c2cnc3nc4ccccc4n3c2C1	0.78% (inactive)
Cc1cccc(C)c1NC(=S)N(Cc1cccnc1)Cc1ccccc1Cl	17.6% [at 9.22 µM] (inactive)
COc1cc(OC)cc(C(=O)NCCc2csc3nc(-c4ccccc4F)nn23)c1	-12.9% (inactive)
COCCNC(=O)c1ccc(-n2c(SCc3cccnc3)nc3ccccc3c2=O)cc1	2.39% (inactive)

Compound	ratio change, negative = inhibition
Cc1cccc(NC(=O)N2CCC(CN3CCc4ccccc4C3)CC2)c1C	3.54% (inactive)
COc1cc(Cl)c(C)cc1Nc1nnc(-n2nc(C)cc2C)c2ccccc12	1.63% (inactive)
COC(=O)c1c(NC(=O)CCCC(=O)O)sc2c1CCCCC2	-7.02% (inactive)
S=c1[nH]nc(-c2cccs2)n1/N=C/c1cccs1	21.8% [at 9.22 µM] (inactive)
CCOC(=O)c1sc(=NC(=O)/C=C/c2cccs2)n(C)c1C	2.93% [at 9.22 µM] (inactive)
O=C(Oc1cccc(NC2=NS(=O)(=O)c3ccccc32)c1)c1ccncc1	-3.46% (inactive)
Cc1cccc(Cn2c(CN3CCC(C(=O)NCc4ccccc4Cl)CC3)cc3ccccc32)c1	0.813% (inactive)
Cc1cc(NC(=O)CSc2nc3c(cc2C#N)CCCCC3)no1	16.5% (inactive)
COc1ccc2ncc3c(-c4ccc(C)c(C)c4)nn(CC(=O)NC4CCCC4)c3c2c1	-11.7% (inactive)
CC(=O)c1ccc(NC(=O)CSc2nc(-c3ccccc3F)nc3c2c(=O)n(C)c(=O)n3C)cc1	-9.49% (inactive)
COc1cc(/C=N/Nc2ccc(C)cc2)cc(Br)c1O	10.1% (inactive)
Cc1c(CCNC(=O)c2ccc(C(F)(F)F)cc2)sc2nc(-c3ccc(F)cc3)nn12	1.9% (inactive)
CCOc1ccc(Nc2ncnc3scc(-c4ccc(OC)cc4)c23)cc1	-25.8% (inactive)
CSc1ccc(S(=O)(=O)NC2CCCCC2)cc1	-9.18% [at 46.1 µM] (inactive)
O=C(CSc1nnc2ccc(-c3ccncc3)nn12)N1CCCCC1	22.1% (inactive)
Cc1ccc(NC(=O)Cn2c(=O)n(CCC(=O)NC3CCN(Cc4ccccc4)CC3)c(=O)c3ccccc32)cc1	9.28% (inactive)
CN1CCN(C(CNC(=O)c2ccccc2F)c2ccc3c(c2)OCO3)CC1 (configuration not stated)	-2.99% (inactive)
CCOC(=O)c1c(C)oc2nc(C)nc(N3CCN(c4ccc(OC)cc4)CC3)c12	-15.4% (inactive)
CCOc1ccc(-n2cnc3c(=O)[nH]c(N)nc32)cc1	19.4% (inactive)
CC(C)CNc1ncnc2c1nnn2C	14% (inactive)
COc1cccc(NC(=O)c2ccc3nc(CCc4ccccc4)oc3c2)c1	-1.82% (inactive)
Cc1c(-c2cccc(NC(=O)C(C)(C)C)c2)nc2ncccn12	6.73% (inactive)
CCCN(CCC)CCNC(=O)c1ccc2c(c1)NC(=O)C(CS(=O)(=O)Cc1cccc(Br)c1)N2 (configuration not stated)	-3.12% (inactive)
CC1CCN(C(=S)c2cccc([N+](=O)[O-])c2)CC1	-6.14% (inactive)

Source: PubChem BioAssay AID1487 (National Center for Advancing Translational Sciences (NCATS), 2009)
